Source: PubChem (National Center for Advancing Translational Sciences (NCATS))
A selection: hits, their analogues and other compounds. The true share with any hit is near 12%.
Sfp inh: qHTS Assay for Inhibitors of Bacillus subtilis Sfp phosphopantetheinyl transferase (PPTase) | Potency, µM, inactives show largest response in the series, negative = inhibition, hits mostly inhibitors | 4'-phosphopantetheinyl transferase ffp (Bacillus subtilis), Q9F4F7 | hit rate 3.5% among 310,000 | AID 1490, 2009 | Biochemical Sfp PPTase activity, qHTS;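 note: the enzyme is Sfp with the accession as filed and its product quenches rhodamine fluorescence; 0% = enzyme reaction without inhibitor and -100% = no enzyme wells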
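After 15 min at room temperature with compound, 15 nM Sfp received 5 uM rhodamine-CoA plus 12.5 uM BHQ-2-ybbR (50 mM Hepes pH 7.6, 10 mM MgCl2). Rate came from the fluorescence difference over 30 min, ex 525/em 598 nm.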
Gal4-VP16 FLuc: VP16 counterscreen qHTS for inhibitors of ROR gamma transcriptional activity. Drosophila S2 Gal4-VP16 UAS-luciferase, luminescence, 20 h. Potency, µM (series often up to 53.6 µM), without a hit: at the top dose activity, negative = inhibition, most hits filed as inhibitors. hit rate 3.5% among 310,000;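 note: Gal4-VP16 expression switched on by copper sulfate through the metallothionein promoter; nearly all actives have a fitted effect of over 50% in size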
ALDH1A1 inh: qHTS Assay for Inhibitors of Aldehyde Dehydrogenase 1 (ALDH1A1); Potency, µM (highest dose often 75.3 µM), without a hit: at the highest dose activity, negative = inhibition, usual class: inhibitors; Purified ALDH1A1, NADH fluorescence, propionaldehyde substrate; hit rate 7.3% among 220,000; Aldehyde dehydrogenase 1A1 (Homo sapiens), P00352; active = well fitted inhibition curve with a large enough effect, not every such curve was filed as active; inconclusive = small, poorly fitted or top-dose-only effect, or another doubt; inactive = no such curve, though single readings can be large or run the other way;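 note: plate controls were no enzyme wells and a reference inhibitor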
PLK1 PBD block: qHTS for Inhibitors of PLK1-PDB (polo-like kinase 1 - polo-box domain): Primary Screen | Plk1 PBD binding of FITC phosphopeptide, fluorescence polarization | Potency, µM, for the others: max response, negative = inhibition, most hits filed as inhibitors | hit rate 2.8% among 360,000 | AID 720504, 2013; note: series mostly up to about 57 µM; nearly all actives have a fitted effect of over 65% in size
Target sequence (P53350 whole entry, looked up, the tested form may be a part): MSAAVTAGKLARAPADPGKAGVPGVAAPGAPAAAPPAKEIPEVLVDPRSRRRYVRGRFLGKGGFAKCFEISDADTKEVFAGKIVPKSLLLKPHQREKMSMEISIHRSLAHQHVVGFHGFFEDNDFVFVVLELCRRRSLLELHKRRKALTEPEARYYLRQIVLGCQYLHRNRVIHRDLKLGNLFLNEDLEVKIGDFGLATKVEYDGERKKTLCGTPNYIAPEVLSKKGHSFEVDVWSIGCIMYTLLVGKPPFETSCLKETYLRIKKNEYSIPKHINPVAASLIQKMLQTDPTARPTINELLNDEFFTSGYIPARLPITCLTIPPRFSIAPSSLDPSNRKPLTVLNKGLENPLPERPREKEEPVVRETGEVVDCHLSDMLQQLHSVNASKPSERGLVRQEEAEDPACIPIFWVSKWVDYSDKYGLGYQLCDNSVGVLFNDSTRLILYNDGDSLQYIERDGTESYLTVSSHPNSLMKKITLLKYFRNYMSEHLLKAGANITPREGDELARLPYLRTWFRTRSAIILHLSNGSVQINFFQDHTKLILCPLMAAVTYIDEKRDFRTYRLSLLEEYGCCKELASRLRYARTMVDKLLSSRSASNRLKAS
RORg inh: qHTS for inhibitors of ROR gamma transcriptional activity; Drosophila S2 Gal4-RORgamma UAS-luciferase reporter, 20 h; Potency, µM (titrated, usually from 53.6 µM), inactives show at the top dose activity change, negative = inhibition, hits mostly inhibitors; hit rate 5.4% among 310,000; note: nearly all actives have a fitted effect of over 60% in size
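Stably transfected Drosophila Schneider cells are the test system, with ROR gamma fused to Gal4 and luciferase under UAS control; luminescence is read after 20 hr of 700 uM copper sulfate induction at ambient temperature.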
The depositor's hits bear a star; ? = inconclusive; nt = not tested or not shown; ! = not active in a repeat; [ ] = another dose, or the depositor's remark. Unless noted, calls come from the whole dose curve; as a rule, active = well fitted curve in the direction sought with a large enough effect; inconclusive = small, poorly fitted or top-dose-only effect, or another doubt; inactive = no such curve, though single readings can be large; an effect the other way counts as inactive or inconclusive. Unless noted, % is set by controls: 0 for no effect and ±100 for the full control effect; potency is the fitted concentration of half-maximal effect.

SMILES | Sfp inh | Gal4-VP16 FLuc | ALDH1A1 inh | PLK1 PBD block | RORg inh
C=C(C)C(=O)Nc1cccc(C2=NOC3(C2)C[C@H](C(N)=O)N(C(=O)c2ccccc2)C3)c1 (stereo not given in full) | 8.5% | 2.7% | nt | ? | 5.4%
CCC(=O)Nc1ccc2c(c1)OC[C@@H](C)N(Cc1ccccc1F)C[C@@H](C)[C@@H](OC)CN(C)C2=O | nt | nt | nt | -4.0% | nt
COc1cccc(C2CCCN2Cc2nc(-c3sccc3C)oc2C)c1 (stereo not given) | 5.1% | 4.3% | ? | 4.5% | 28.2µM*
CCC(CCC(C)C1CCC2C3CC=C4CC(OC(C)=O)CC[C@@]4(C)C3CC[C@@]12C)C(C)C (stereo not given in full) | 11.3% | 1.8% | 13.1% | nt | -27.7%
CC1=C(C(=O)N2CCCCCC2)CC(CC(=O)NC2CC2)C(=O)N1Cc1ccccc1 (stereo not given) | nt | nt | nt | 4.5% | nt
S=C(Nc1ccc(Oc2ccccc2)cc1)N1CCN(c2ccccn2)CC1 | ? | ? | 1.5% | 23.8µM* | 11.2µM*
COc1cccc(NC(=O)c2ccc3c(O)c(S(=O)(=O)c4ccccc4)c(=O)[nH]c3c2)c1 | 23.9% | -8.0% | nt | 23.8µM* | 12.4%
S=C1NCN(C2CCCCC2)CN1Cc1ccccc1 | 14.3% | 3.55µM* | 3.1% | -8.9% | 1.78µM*
Cc1ccc(C(=O)OCC(=O)NCc2ccc(Cl)cc2)s1 | nt | nt | nt | -14.4% | nt
Cc1ccc(CN2CCN(/N=C/c3ccc(C(=O)O)cc3)CC2)cc1 | -20.8% | 6.0% | -10.0% | -8.4% | -0.7%
CN1c2ccccc2C(=O)N2CCc3c([nH]c4ccccc34)C21 (stereo not given) | 3.8% | -18.9% | nt | nt | 12.6%
CSC1=NC(C)(C)C=C(/C=C/c2ccc(Cl)cc2)N1 | 39.8µM* | ? | 20µM* | ? | ?
O=C(O)c1c(Cl)c(Cl)c(Cl)c(Cl)c1C(=O)OCC1CCCO1 (stereo not given) | nt | nt | nt | -1.2% | nt
O=C(NC1CCCCC1)NC1CCN(C(=S)NCc2ccco2)CC1 | 12.6% | 7.1% | 1.4% | -4.0% | 7.7%
Clc1ccc(-c2ccccc2)cn1 | nt | nt | nt | -15.8% | nt
COc1ccccc1C1CC(c2ccc(Cl)cc2)Nc2ncnn21 (stereo not given) | -2.1% | nt | -6.7% | 26.7µM* | -13.2%[0.365 µM]
O=C1NN(c2ccc(Cl)c(Cl)c2)C(=O)/C1=C/c1ccc(-c2ccccc2C(=O)O)o1 | 25.0% | -5.8% | nt | 18.9µM* | -1.8%
O=C(c1ccccc1)N1CCN(C(=O)c2ccc([N+](=O)[O-])cc2)CC1 | 5.9% | -0.8% | 1.5% | 1.4% | -10.8%[10 µM]
O=C(N/N=C/c1ccsc1)c1cc(-c2ccncc2)nc2ccccc12 | 33.6% | -12.7% | -8.9% | -2.3% | 11.2µM*
CCOC(=O)c1sc2nc(SCC#N)n(CCCN3CCCC3=O)c(=O)c2c1C | 0.5% | -2.9% | 0.794µM* | -10.4% | 37.6%
Cc1ccc(F)c(C2C3C=CCCC3(C)C(=O)N2Cc2ccccc2)c1 (stereo not given) | 28.2µM* | 31.6µM* | nt | nt | ?
COc1ccc(-n2c(C)nc3sc4c(c3c2=O)CCC4)cc1 | ? | -3.8% | 7.6% | -18.9% | 17.3%
COCCNC(=S)NNC(=O)c1cc(C2CC2)nc2ccccc12 | 17.5% | -27.0% | nt | -0.2% | 11.2µM*
COCCCNC(=O)COC(=O)c1ccc(-c2nc3ccccc3s2)s1 | 10.1% | 0.282µM* | ? | 3.3% | 2.82µM*
O=C(NNC1=C(C(=O)C(F)(F)F)CCC1)c1cccnc1 | 27.8% | 11.2µM* | ? | 0.8% | 7.08µM*
FC(F)(F)c1ccc(Cl)c(NC(=S)N/N=C/c2ccccc2Cl)c1 | 9.6% | ? | nt | -4.4% | 2.24µM*
CCOc1ccc(/C=C/C(=O)Nc2ccc(N3CCOCC3)cc2)cc1 | -8.3% | 1.9% | 8.8% | 3.36µM* | 7.4%
N#Cc1ccccc1NC(=O)COC(=O)/C=C/c1ccc(S(=O)(=O)N2CCOCC2)cc1 | nt | nt | nt | -0.7% | nt
COC(=O)NC(c1cccc(F)c1)C(C(C)=O)C(=O)OC (stereo not given) | 12.7% | -7.3%[10 µM] | 2.7%[13.5 µM] | nt | -4.9%[10 µM]
